Reference: PMC9911399, “Two distinct binding modes provide the RNA-binding protein RbFox with extraordinary sequence specificity”
Changes are numbered by the printed parent chain; changes in the protein carry UniProt numbers. In all, about 16,000 sequences were measured (“ka relative to ugcaugu”: median about 0.096, highest 2% from about 0.35 on). The list comes from a sample in which the highest values are over-represented; it also holds similar and randomly drawn sequences.

B1: CCAGGGC (DNA:RNA)
RNA: GGGAGACCGGAAUUCAGAUUGUCCCCAGGGCUUAAAUCCCGUCGUAGCCACCA
DNA 1: CAATCTGAATTCCGGTCTCCC
DNA 2: TGGTGGCTACGACGGGATT
B2: AGUUAUG (DNA:RNA)
RNA: GGGAGACCGGAAUUCAGAUUGUCCAGUUAUGUUAAAUCCCGUCGUAGCCACCA
DNA 1: CAATCTGAATTCCGGTCTCCC
DNA 2: TGGTGGCTACGACGGGATT
B3: ACCUUAA (DNA:RNA)
RNA: B2 RNA with G26C, U27C, A29U, U30A, G31A
DNA 1: CAATCTGAATTCCGGTCTCCC
DNA 2: TGGTGGCTACGACGGGATT
B4: CCCGCAU (DNA:RNA)
RNA: B1 RNA with A27C, G29C, G30A, C31U
DNA 1: CAATCTGAATTCCGGTCTCCC
DNA 2: TGGTGGCTACGACGGGATT
B5: CUUCACC (DNA:RNA)
RNA: B2 RNA with A25C, G26U, U28C, U30C, G31C
DNA 1: CAATCTGAATTCCGGTCTCCC
DNA 2: TGGTGGCTACGACGGGATT
B6: CGAGUAU (DNA:RNA)
RNA: B1 RNA with C26G, G29U, G30A, C31U
DNA 1: CAATCTGAATTCCGGTCTCCC
DNA 2: TGGTGGCTACGACGGGATT
B7: UGGUUUU (DNA:RNA)
RNA: B2 RNA with A25U, U27G, A29U, G31U
DNA 1: CAATCTGAATTCCGGTCTCCC
DNA 2: TGGTGGCTACGACGGGATT
B8: UGUUUGG (DNA:RNA)
RNA: B2 RNA with A25U, A29U, U30G
DNA 1: CAATCTGAATTCCGGTCTCCC
DNA 2: TGGTGGCTACGACGGGATT
B9: CCCCUGG (DNA:RNA)
RNA: B1 RNA with A27C, G28C, G29U, C31G
DNA 1: CAATCTGAATTCCGGTCTCCC
DNA 2: TGGTGGCTACGACGGGATT
B10: UGGUUGU (DNA:RNA)
RNA: B2 RNA with A25U, U27G, A29U, U30G, G31U
DNA 1: CAATCTGAATTCCGGTCTCCC
DNA 2: TGGTGGCTACGACGGGATT
B11: UGGUUGG (DNA:RNA)
RNA: B2 RNA with A25U, U27G, A29U, U30G
DNA 1: CAATCTGAATTCCGGTCTCCC
DNA 2: TGGTGGCTACGACGGGATT
B12: UGGUUUC (DNA:RNA)
RNA: B2 RNA with A25U, U27G, A29U, G31C
DNA 1: CAATCTGAATTCCGGTCTCCC
DNA 2: TGGTGGCTACGACGGGATT
B13: UGGUGGU (DNA:RNA)
RNA: B2 RNA with A25U, U27G, A29G, U30G, G31U
DNA 1: CAATCTGAATTCCGGTCTCCC
DNA 2: TGGTGGCTACGACGGGATT
B14: UGGUUUG (DNA:RNA)
RNA: B2 RNA with A25U, U27G, A29U
DNA 1: CAATCTGAATTCCGGTCTCCC
DNA 2: TGGTGGCTACGACGGGATT
B15: UGGUUCG (DNA:RNA)
RNA: B2 RNA with A25U, U27G, A29U, U30C
DNA 1: CAATCTGAATTCCGGTCTCCC
DNA 2: TGGTGGCTACGACGGGATT
B16: CUGGUUG (DNA:RNA)
RNA: B2 RNA with A25C, G26U, U27G, U28G, A29U
DNA 1: CAATCTGAATTCCGGTCTCCC
DNA 2: TGGTGGCTACGACGGGATT
B17: GUCCUGG (DNA:RNA)
RNA: B2 RNA with A25G, G26U, U27C, U28C, A29U, U30G
DNA 1: CAATCTGAATTCCGGTCTCCC
DNA 2: TGGTGGCTACGACGGGATT
B18: UGGUUCC (DNA:RNA)
RNA: B2 RNA with A25U, U27G, A29U, U30C, G31C
DNA 1: CAATCTGAATTCCGGTCTCCC
DNA 2: TGGTGGCTACGACGGGATT
B19: CUACGGU (DNA:RNA)
RNA: B1 RNA with C26U, G28C, C31U
DNA 1: CAATCTGAATTCCGGTCTCCC
DNA 2: TGGTGGCTACGACGGGATT
B20: CUCUAUU (DNA:RNA)
RNA: B2 RNA with A25C, G26U, U27C, G31U
DNA 1: CAATCTGAATTCCGGTCTCCC
DNA 2: TGGTGGCTACGACGGGATT

target: T1, RBFOX1 RRM RbFoxmut (Fox-RRM*) (Homo sapiens, UniProt Q9NWB1 109-208, R118D;E147R;N151S;E152T); test: EMSA; HiTS-Eq, 1 nM pool, 10 min; buffer printed only for the single-RNA assays: 10 mM Tris pH 7.5, 150 mM NaCl, 3.4 mM EDTA, 0.001% NP-40, 30 C; conditions: tags: His6 N-terminal (pET28a); label: 5' 32P
T1 sequence: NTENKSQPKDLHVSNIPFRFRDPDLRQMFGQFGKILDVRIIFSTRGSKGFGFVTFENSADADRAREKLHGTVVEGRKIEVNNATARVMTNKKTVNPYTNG
Procedure, shortened: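 A pool of RNA with 7 randomized nucleotides, 5′-radiolabelled and with DNA-annealed flanks, was equilibrated at 1 nM for 10 min in 50 µL with purified RbFox RRM, wild type or mutant, across increasing protein concentrations. Free RNA was separated by 8% native PAGE, excised, reverse-transcribed, barcoded by PCR and sequenced. Relative association constants were obtained from read-count changes of each RNA species versus the control reaction and normalised to the cognate motif.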

Row | Binder | binding signal
1 | B1 | 0.102 KA relative to UGCAUGU
2 | B2 | 0.28 KA relative to UGCAUGU
3 | B3 | 0.129 KA relative to UGCAUGU
4 | B4 | 0.0703 KA relative to UGCAUGU
5 | B5 | 0.0684 KA relative to UGCAUGU
6 | B6 | 0.143 KA relative to UGCAUGU
7 | B7 | 0.0956 KA relative to UGCAUGU
8 | B8 | 0.302 KA relative to UGCAUGU
9 | B9 | 0.0629 KA relative to UGCAUGU
10 | B10 | 0.396 KA relative to UGCAUGU
11 | B11 | 0.309 KA relative to UGCAUGU
12 | B12 | 0.183 KA relative to UGCAUGU
13 | B13 | 0.161 KA relative to UGCAUGU
14 | B14 | 0.874 KA relative to UGCAUGU
15 | B15 | 0.492 KA relative to UGCAUGU
16 | B16 | 0.458 KA relative to UGCAUGU
17 | B17 | 0.075 KA relative to UGCAUGU
18 | B18 | 0.157 KA relative to UGCAUGU
19 | B19 | 0.0878 KA relative to UGCAUGU
20 | B20 | 0.107 KA relative to UGCAUGU
